Results published in the supplement of paper PMC6555819.

system: RARg:RXRa (NR concentration 270 nM, RXRa partner concentration 90 nM); experiment: PBM binding z-score (relative to random genomic background probes); higher = stronger binding; sequences stand for … in GC…GCGATTGACAGCGTAGAATGAAGG
Outline: (§1)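 On custom Agilent 4×180K arrays, double-stranded probes with 34-nt variable regions carried direct-repeat seeds, single-nucleotide variants, half-site ablations or random human genomic background. Ligand-free nuclear receptor dimers were applied for 1 h, and binding was read with antibodies against each partner (one per run). Binding z-scores come from regression-normalized fluorescence, with the random background probes as reference.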

Row | Sequence | PBM binding z-score
1 | TCATATAGGTATAAGGTGAAAGTCGGTGTGGTAA | 0.768
2 | GCTATTAGTTGAAAGAGCAACCGAATGATTCTCG | -0.181
3 | ACTAGCAGGCCATGTTTGGGTCACTCAAACAAAG | 2.04
4 | ATCTCTAGGTAACAAGTTCACTGAAAGAGAGGAC | 2.27
5 | TCTGCTAGGGCAACGATGGTCAGCTAATCTGCTA | 0.579
6 | GCTTGTAGATCAAGGTAAAGAAAGACTAAGCTAA | -0.145
7 | TCTGCTAAGTCAACGATGGTCAGCTAATCTGCTA | -0.413
8 | CCTACTGGGCCACGAAAGGTCGTTGATTCAGTGA | 1.65
9 | CAAACTAGGTCGAGAGGTCAAAGTCCGCTTCCCG | 5.98
10 | ACAGACAGGTGATGAAGGTAAGTCAGGCTATCAT | 0.153
11 | ATCGAACGGTCGAAGGTGAGTATACCCACCCGAA | 0.884
12 | AGAATGAGGTTAAGATCAGGGAAACAGAATACAT | 2.17
13 | ATATGTAGGTTAACGGTCATTCAGGTTGGTTCGC | 2.13
14 | TCTGCTAGGTCAGATGGTCAGCTAACGAGCTGCC | 3.25
15 | TCTGCGAGGTCAGTTGGTCAGCTAACGAGCTGCC | 5
16 | TCGAGTAGGGTAGTCGGGGCATTCAGCCAACATA | -0.271
17 | AGAATGAGGTTACCAATGATCAGGGAAACGCTTG | 2.23
18 | GCGACTGGGGCAAAGCGGGTTACCATAAGGTTGG | 0.446
19 | AGAATGAGGTTATTAAGATCATGGAATTGCGGTC | 1.25
20 | GCGACTGGGGCATCAGCAGGTTACCCTAACTTAA | 0.748

Row | Sequence | PBM binding z-score
21 | CCTACTGGGCCACGAAAGGTCATTGTTTCAGTGA | 4.55
22 | CCCACTGGGCCATCAGGTCATTGATATCAACGTT | 2.09
23 | TCGAGTAGGTTACCAATCGGGCATTCAGCTTTCT | 1.32
24 | ATCACTAGGTAAAGTTCAGTGAAAGATCGATAGA | 2.32
25 | CCTATTACTTGACCATAAGGGCAACCGAAGCTCG | 0.821
26 | CCTCGGAGGACAGGAGGTCAGAGCTGTCCGCTTT | 3.42
27 | TCTATTAATTGAAGGGCAACCGACGAGTCCGTTT | 0.656
28 | ATCGCTAGGTAAAGTTCAGTGAAAGATCGATAGA | 1.75
29 | ACTAGCAGGCCAGGGGTCACTCAAGATTAGTCCG | 5.09
30 | AGAATGAGGTTAGTAAGATCAGGGAATTGCGGTC | 0.607
31 | CTTGAAAGGTCGGTTGAGGTGAGTATACGGATAA | 2.6
32 | TGAATGAGGTAATAAGATCAGGGAACGTTGCAAA | 0.204
33 | TCGAGTAGGTTAGCAATGGGGCATTCAGCTTTCT | 0.194
34 | CAAACTAGGTCAAAGGTCACAGTCGAGCCAACCA | 8.75
35 | CTCCCAAGGTGAACAAGGTCGTTGATTACTATTC | 1.68
36 | GGAACTAGGGCAAGTTGATAGCAGAGTTTGATGG | 0.675
37 | AGACAAAGTTCATCTAGGTAACGTAAGATATGCT | 5.68
38 | TGAATGAGGTTACAAGATCAGGGAACGTTGCAAA | 1.79
39 | GCTATTAGTTGAAAGGGCGACCGAATGATTCTCG | 0.148
40 | TCTTGTAGATCAATAGAGGTTATGAAAGTGCGCT | 1.01

system: RARg homodimer (NR concentration 270 nM); experiment: as above
Outline: as §1

Row | Sequence | PBM binding z-score
41 | TCATATAGGTATAAGGTGAAAGTCGGTGTGGTAA | 0.521
42 | GCTATTAGTTGAAAGAGCAACCGAATGATTCTCG | 0.242
43 | ACTAGCAGGCCATGTTTGGGTCACTCAAACAAAG | 1.42
44 | ATCTCTAGGTAACAAGTTCACTGAAAGAGAGGAC | 2.04
45 | TCTGCTAGGGCAACGATGGTCAGCTAATCTGCTA | 0.934
46 | GCTTGTAGATCAAGGTAAAGAAAGACTAAGCTAA | -0.335
47 | TCTGCTAAGTCAACGATGGTCAGCTAATCTGCTA | -0.169
48 | CCTACTGGGCCACGAAAGGTCGTTGATTCAGTGA | 1.29
49 | CAAACTAGGTCGAGAGGTCAAAGTCCGCTTCCCG | 5.09
50 | ACAGACAGGTGATGAAGGTAAGTCAGGCTATCAT | 0.428
51 | ATCGAACGGTCGAAGGTGAGTATACCCACCCGAA | 0.957
52 | AGAATGAGGTTAAGATCAGGGAAACAGAATACAT | 1.52
53 | ATATGTAGGTTAACGGTCATTCAGGTTGGTTCGC | 2
54 | TCTGCTAGGTCAGATGGTCAGCTAACGAGCTGCC | 4.16
55 | TCTGCGAGGTCAGTTGGTCAGCTAACGAGCTGCC | 5.42
56 | TCGAGTAGGGTAGTCGGGGCATTCAGCCAACATA | -0.538
57 | AGAATGAGGTTACCAATGATCAGGGAAACGCTTG | 1.63
58 | GCGACTGGGGCAAAGCGGGTTACCATAAGGTTGG | 0.469
59 | AGAATGAGGTTATTAAGATCATGGAATTGCGGTC | 0.948
60 | GCGACTGGGGCATCAGCAGGTTACCCTAACTTAA | 0.106

Row | Sequence | PBM binding z-score
61 | CCTACTGGGCCACGAAAGGTCATTGTTTCAGTGA | 4.31
62 | CCCACTGGGCCATCAGGTCATTGATATCAACGTT | 1.65
63 | TCGAGTAGGTTACCAATCGGGCATTCAGCTTTCT | 0.199
64 | ATCACTAGGTAAAGTTCAGTGAAAGATCGATAGA | 2.39
65 | CCTATTACTTGACCATAAGGGCAACCGAAGCTCG | 1.15
66 | CCTCGGAGGACAGGAGGTCAGAGCTGTCCGCTTT | 3.29
67 | TCTATTAATTGAAGGGCAACCGACGAGTCCGTTT | 0.454
68 | ATCGCTAGGTAAAGTTCAGTGAAAGATCGATAGA | 1.86
69 | ACTAGCAGGCCAGGGGTCACTCAAGATTAGTCCG | 4.23
70 | AGAATGAGGTTAGTAAGATCAGGGAATTGCGGTC | 0.689
71 | CTTGAAAGGTCGGTTGAGGTGAGTATACGGATAA | 2.68
72 | TGAATGAGGTAATAAGATCAGGGAACGTTGCAAA | 0.306
73 | TCGAGTAGGTTAGCAATGGGGCATTCAGCTTTCT | -0.0673
74 | CAAACTAGGTCAAAGGTCACAGTCGAGCCAACCA | 7.36
75 | CTCCCAAGGTGAACAAGGTCGTTGATTACTATTC | 1.41
76 | GGAACTAGGGCAAGTTGATAGCAGAGTTTGATGG | 1.21
77 | AGACAAAGTTCATCTAGGTAACGTAAGATATGCT | 5.87
78 | TGAATGAGGTTACAAGATCAGGGAACGTTGCAAA | 1.52
79 | GCTATTAGTTGAAAGGGCGACCGAATGATTCTCG | 0.219
80 | TCTTGTAGATCAATAGAGGTTATGAAAGTGCGCT | 0.611
